Inconclusive results are not listed. Values without a mark were called inactive. Active and inactive are the calls of the source. The call rests on the fitted dose curve; in most records, active means well fitted activation curve with a large enough effect; inconclusive means small, poorly fitted or top-dose-only effect; inactive means no such curve, though single readings can be large or run the other way.
Experiment: qHTS assay for re-activators of p53 using a Luc reporter: Hit Validation; further: nearly all actives have a fitted effect of over 75% in size; on activation: 0% is about no effect
Conditions: p53-responsive luciferase reporter cells, luminescence, H1299 line expressing heat-sensitive Ala138Val p53; series mostly up to 46.1 µM
In short: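 H1299 (p53-null) cells stably carrying p53-A138V and a BP100-luciferase reporter, 1000 cells/well, treated 24 h at 37 deg C. Compounds at several concentrations, 1:5 dilution; nocodazole control; luminescence read after 10 min with detection reagent.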
Potency means the concentration at half of the fitted maximal effect.

Structure (SMILES) | activation | Potency
CCOC(=O)N1CCN(S(=O)(=O)c2ccc(C(=O)NNc3nc4cc(C)cc(C)c4s3)cc2)CC1 | 6.68% [at 9.22 µM] | –
COc1cccc(C(=O)c2sc(NC(C)C)nc2N)c1 | 25.6% [at 9.22 µM] | –
O=C(NNC(=O)c1cccnc1SCc1cccc([N+](=O)[O-])c1)c1ccccn1 | – | inactive
O=C(NCC(=O)N1CCN(c2ncccn2)CC1)c1ccc(F)cc1 | – | inactive
Cc1cccc(N2CCN(S(=O)(=O)c3ccc4c(c3)CCC(=O)N4)CC2C)c1 (configuration not stated) | – | inactive
CCOC(=O)NC1(Nc2ccc(C)cc2)Oc2ccccc2O1 | – | 16400 nM (active)
O=C(NCCN1CCCCC1)Nc1cccc(C(F)(F)F)c1 | – | inactive
O=C(Nc1ccc2ccccc2c1)c1ccc(Cl)cc1Cl | – | 291 nM (active)
CCOC(=O)c1c(C)[nH]c(C(=O)OCCOc2ccccc2C)c1C | – | 1300 nM (active)
COc1ccc2nc(SCc3ccccc3)nc(C)c2c1 | – | 1460 nM (active)
COc1cccc(N(C(=O)c2nc3nccc(C)n3n2)c2nc3ccccc3s2)c1 | – | 7310 nM (active)
Oc1ccccc1-c1cc(-c2ccc3c(c2)OCCO3)n[nH]1 | – | 184 nM (active)
Cc1ccc(NC(=O)/C(Cl)=C/c2ccccc2)cc1C | – | 2060 nM (active)
Cc1cnc(C(=O)OCC(=O)c2csc(N3CCCCC3)n2)cn1 | – | inactive
Cc1cc(Br)c(S(=O)(=O)NCCN2CCOCC2)cc1C | – | inactive
NC(=NCc1ccccc1)c1cccc([N+](=O)[O-])c1 | – | inactive
COc1ccc(C(=O)O/N=C(\N)c2ccccc2)c(OC)c1 | – | 366 nM (active)

— PubChem BioAssay AID624305 (National Center for Advancing Translational Sciences (NCATS), 2012)
